Source: PubChem (several laboratories)
Tat export inh: E. coli Tat export inhibitors, primary screen, MC4100, TorA-mCherry reporter, fluorescence, single point; AID 488895, 2010; inhibition, % at 10 µM; 340,000 tested, 0.036% active;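 active = mean replicate inhibition at least 50% and at least half of replicates individually reaching 50%; inconclusive = only one of the two criteria met; inactive = neither criterion met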;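 also: exported cargo escapes ClpAP degradation while cytoplasmic cargo is degraded and loses fluorescence; 0% = median of neutral control wells and 100% = median of NaSCN control wells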
phage Ecoli inh: growth loss of phage-infected E. coli, primary screen, RecBCD inhibitor project, absorbance, with phage, HTS. inhibition, % at 11.9 µM. 360,000 tested, 0.26% active; in the data active = inhibition above about 11%
E coli growth-1: E. coli V3065 growth inhibition, primary screen, counter-screen for AddAB inhibitor project, absorbance, OD600 | 18 h | 330,000 tested, 0.27% active | inhibition, % at 11.9 µM;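 active = inhibition above the campaign's mean inhibition across all tested compounds plus 3 SD, cut at about 9.9% in these data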;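 also: uninfected addAB+ strain grown without phage in ampicillin broth; 0% = DMSO wells and 100% = ciprofloxacin 0.95 µg/ml wells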
AddAB inh: growth inhibition of E. coli expressing H. pylori AddAB, primary screen, AddAB inhibitor project, absorbance. inhibition, % at 11.9 µM. AID 435030, 2010. 330,000 tested, 0.29% active; in the data active = inhibition above about 12%;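 also: 0% = vehicle wells of infected cells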
AI-2 QS modul: Vibrio harveyi AI-2 quorum sensing modulators, primary screen, JMH597 strain, luminescence/OD600 ratio; Vibrio harveyi JMH597 AI-2 luminescence/OD600 ratio, 9 h; stronger effect = lower value; strain lacks LuxN and CqsS sensors; 0 = neutral-control median; activity change, % at 7.5 µM; 300,000 tested, 0.4% active; in the data active = activity change below about -75%, passing the limit was not always enough; inconclusive = no clear call, values can overlap the other calls;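 also: luminescence divided by OD600 gain over 9 h not by final OD600 alone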
E coli growth-2: E. coli growth inhibition, primary screen, OD600. AID 1053175, 2014. Escherichia coli growth, 23 h; stronger effect = lower value. OD600 absorbance (concentration not given with the values). 330,000 tested, 0.21% active;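 active = OD600 absorbance below the run mean of sample wells minus 3.6 SD, in any replicate, cut at about 0.56 in these data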
RecBCD conf: growth loss of phage-infected RecBCD+ E. coli, confirmation, RecBCD inhibitor project, absorbance, E. coli V66, T4 gene 2 phage | shares compounds with phage Ecoli inh | inhibition, % at 11.9 µM | 890 tested, 45% active | E. coli V66 + T4 2- phage, growth OD;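 active = mean inhibition over triplicates exceeding the hit threshold derived in the original primary screen, cut at about 11% in these data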
Ecoli viability: E. coli viability inhibition, counter-screen for RecBCD inhibitor project, absorbance, high throughput; shares compounds with phage Ecoli inh; absorbance (OD) growth; inhibition, % at 11.9 µM; 890 tested, 29% active; AID 651983, 2013; in the data active = inhibition above about 20%;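 also: E. coli strain V66 grown with compound alone and no phage infection; 0% = bacteria with DMSO vehicle only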
AddAB phage OD: growth loss of phage-infected AddAB-carrying E. coli, confirmation, counter-screen for RecBCD inhibitor project, absorbance, E. coli V3065, T4 phage. shares compounds with phage Ecoli inh. E. coli expressing H. pylori AddAB + T4 phage, OD growth; gene 2 mutant T4, recBCD-deleted host. inhibition, % at 11.9 µM. 890 tested, 45% active;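 active = mean inhibition above the solvent-only control wells' mean plus 3 SD, cut at about 22% in these data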;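 also: higher means less bacterial growth from phage killing when AddAB is blocked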
* hit, by the source's call; u = inconclusive; x = no result given. A selection: hits, their analogues and other compounds. The true share with any hit is near 0.79%.

SMILES | Tat export inh | phage Ecoli inh | E coli growth-1 | AddAB inh | AI-2 QS modul | E coli growth-2 | RecBCD conf | Ecoli viability | AddAB phage OD
O=[N+]([O-])c1cc([N+](=O)[O-])c(Oc2c(Cl)cccc2Cl)cc1NN1CCCCC1 | 1.3 | 13.1* | 0.1 | 4.1 | -5.9 | 0.71 | -3.2 | -3.9 | -1.3
Cc1ccc(S(=O)(=O)NN=Cc2ccc3c(c2)OCO3)c(C)c1 | x | x | x | x | x | 0.669 | x | x | x
Cc1ccc(/C=C/C(=O)c2ccccc(=O)c2O)c(C)c1 | 1.2 | 12.7* | 2.4 | 7.1 | u | 0.667 | 3.6 | 5.5 | 0.7
CS(=O)(=O)N(CC(=O)NN=Cc1cc([N+](=O)[O-])ccc1Cl)c1ccccc1 | x | x | x | x | x | 0.718 | x | x | x
Cc1c(Cc2ccc3c(c2)OCO3)sc(NC(=O)C(C)(C)C)c1C#N | -2.2 | 100.1* | -0.6 | 0.2 | 27.4 | 0.791 | -1.5 | -1.5 | -1.2
COc1cccc(C(Nc2ccccc2)c2ccc3ccc(C)nc3c2O)c1 (configuration not stated) | x | 12.0* | x | x | x | x | 5.3 | 6.8 | 5.1
O=Cc1cn(-c2ccccc2)nc1-c1ccc(F)cc1 | -10.7 | 0.5 | 0.1 | 2.0 | -10.0 | 0.692 | x | x | x
CC(CC(=O)Nc1ccc(Cl)cc1Cl)=NNC(=O)c1cnccn1 | x | x | x | x | x | 0.677 | x | x | x
CCc1cc(OCCN(C)C)ccc1Cl | -2.2 | -4.4 | 0.8 | -1.1 | 25.0 | 0.712 | x | x | x
Cc1cc(NC(c2cccnc2)c2ccc3cccnc3c2O)no1 (configuration not stated) | 1.2 | 13.3* | 9.1 | 10.2 | -54.4 | 0.619 | 1.9 | 5.1 | 6.9
CC(=O)c1cn(CC(=O)Nc2ccccc2)c2ccccc12 | -2.5 | 12.2* | 10.7* | 13.7* | 23.8 | 0.691 | 4.7 | 9.1 | 2.0
O=C1c2ccccc2NC(c2ccc(-c3cccs3)o2)N1O (configuration not stated) | -10.3 | 9.2 | 6.2 | 4.5 | x | 0.693 | x | x | x
CCn1c(C)cc(C(=O)COC(=O)CNC(=O)c2ccco2)c1C | x | 11.4* | x | x | x | x | 5.8 | 10.3 | 3.4
CC(=O)NC(c1ccc(C)cc1)c1cc(Cl)c2cccnc2c1O (configuration not stated) | -7.5 | 20.9* | x | x | -49.8 | x | 11.9* | 16.0 | 17.5
COC(=O)Cn1ccnc1[N+](=O)[O-] | x | 15.6* | x | x | x | x | 4.6 | 5.3 | 90.1*
Cc1cc(NS(=O)(=O)c2ccc(NC(=S)Nc3ccc(Cl)cc3C)cc2)no1 | -13.6 | 12.4* | 5.2 | 6.2 | -25.3 | 0.702 | 3.1 | 2.2 | 12.4
O=C(O)c1cccnc1Sc1ccccc1 | 4.0 | 4.9 | 0.0 | 3.1 | -16.3 | 0.71 | x | x | x
O=C(Nc1ccc(F)cc1)Nc1csc2ccccc12 | x | 12.6* | 3.0 | 6.7 | 18.0 | 0.576 | 3.2 | 5.4 | -1.6
COc1ccc(S(=O)(=O)Nc2ccccn2)cc1 | -3.4 | 2.9 | 2.4 | 0.7 | 23.6 | 0.671 | x | x | x
COc1ccc(C=NN2C(C)CCCC2C)cc1OC (configuration not stated) | x | x | x | x | x | 0.692 | x | x | x
O=C(CCc1ccccc1)Nc1ccc(S(=O)(=O)N2CCOCC2)cc1 | -3.8 | 3.1 | -0.5 | -0.7 | 22.7 | 0.677 | x | x | x
CCCc1nc2c(=O)n(C)c(=O)nc-2n(C)n1 | -48.4 | 18.2* | x | x | x | 0.439* | 15.7* | 16.3 | 35.7*
C/C(=N/NC(=O)c1cc2ccccc2cc1O)C1C(=O)c2ccccc2C1=O | 7.1 | 11.2* | 9.2 | 9.4 | 6.9 | x | 5.4 | 6.7 | 2.9
Oc1c(C(Nc2ccccn2)c2cccnc2)cc(Cl)c2cccnc12 (configuration not stated) | 2.3 | 17.5* | 10.3* | 11.8 | -71.5 | 0.675 | 1.9 | 4.9 | 17.3
COc1ccc(-c2nn(CCC(=O)O)cc2/C=N/NC(N)=S)cc1 | 6.0 | 73.4* | -2.1 | -1.0 | 0.7 | x | -0.7 | -1.0 | 3.5
